In PubChem BioAssay (NCI):
This is part of a sample that, as a whole, favours compounds with a hit. Of some 83,000 tested, about 20% had one in any assay.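 Method: cells in 96-well plates; compound added at one concentration; 48 h incubation; percent growth measured; values under 10 scored active.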 Activity calls are given as the source filed them.

Assays:
Assay in all cases: NCI-60 one-dose screen, 48 h (100 = growth as untreated, 0 = no growth, -100 = all killed)
Conditions in all cases: 10 µM unless noted
T-47D breast = tested on: T-47D breast
BT-549 breast = tested on: BT-549 breast
MDA-MB-435 melanoma = tested on: MDA-MB-435 melanoma
SW-620 colon = tested on: SW-620 colon
MCF7 breast = tested on: MCF7 breast
HCT-116 colon = tested on: HCT-116 colon
HCC-2998 colon = tested on: HCC-2998 colon
KM12 colon = tested on: KM12 colon
MDA-MB-468 breast = tested on: MDA-MB-468 breast

Measured: growth

COc1ccc(-c2nc(SCC(C)C)nc(NCCc3c[nH]c4ccccc34)c2C#N)cc1
inactive: T-47D breast 22.6% | BT-549 breast 80.8% | MDA-MB-435 melanoma 80.7% | SW-620 colon 72.7% | MCF7 breast 22.8% | HCT-116 colon 25.1% | HCC-2998 colon 62.6% | KM12 colon 52.8% | MDA-MB-468 breast 58.4%

COc1ccc2c(c1)C(=N/N=C(\C)c1ccc(OC)c(S(N)(=O)=O)c1)C(=O)N2
inactive: T-47D breast 87% | BT-549 breast 59% | MDA-MB-435 melanoma 96.1% | SW-620 colon 93.9% | MCF7 breast 90.3% | HCT-116 colon 88.6% | HCC-2998 colon 111% | KM12 colon 97.5% | MDA-MB-468 breast 78.6%

Cc1ccc(C(SCCNCc2cc(N(C)C)ccn2)(c2ccccc2)c2ccccc2)cc1
active: T-47D breast -39% | BT-549 breast -51.8% | MDA-MB-435 melanoma -75.4% | SW-620 colon -79.4% | MCF7 breast -80.5% | HCT-116 colon -80.5% | HCC-2998 colon -93.8% | KM12 colon -40.1% | MDA-MB-468 breast -69.5%

CN(C)CCCNC(=O)c1cc(NC(=O)c2cc(NC(=O)c3ccc(C#Cc4ccccc4)cc3)cn2C)cn1C
active: T-47D breast -14.9% | BT-549 breast -15% | MDA-MB-435 melanoma -63.3% | SW-620 colon -12.9% | MCF7 breast -93.3% | HCT-116 colon -92.4% | HCC-2998 colon -90.7% | KM12 colon -64% | MDA-MB-468 breast -93.8%

CCOC(=O)C(N=Nc1ccc(S(=O)(=O)N=C(N)N)cc1)C(C)=O (configuration not stated)
inactive: T-47D breast 105% | BT-549 breast 113% | MDA-MB-435 melanoma 105% | SW-620 colon 102% | MCF7 breast 97.9% | HCT-116 colon 109% | HCC-2998 colon 120% | KM12 colon 103% | MDA-MB-468 breast 92.9%

CN(C)CCn1c2ccccc2c2nc3ccc([N+](=O)[O-])cc3nc21
active: HCT-116 colon 0.47% | HCC-2998 colon 2.82% | KM12 colon 1.62% | MDA-MB-468 breast -25.5%
inactive: T-47D breast 14.3% | BT-549 breast 12.5% | MDA-MB-435 melanoma 22.3% | SW-620 colon 12.2% | MCF7 breast 12.4%

COc1cc2c(c(OC)c1OC)C(=O)CC(c1cccc(NC(=O)c3cc(N)ccc3Cl)c1)O2 (configuration not stated)
active: MDA-MB-435 melanoma -41.3% | MDA-MB-468 breast 5.35%
inactive: T-47D breast 35.4% | BT-549 breast 23.3% | SW-620 colon 37.4% | MCF7 breast 14% | HCT-116 colon 34.7% | HCC-2998 colon 95.7% | KM12 colon 49.2%

CC(C)Sc1nc(NCCc2c[nH]c3ccccc23)c(C#N)c(-c2ccccc2)n1
active: T-47D breast -9.65% | SW-620 colon -11.6% | MCF7 breast -22.5% | HCT-116 colon 0.232% | HCC-2998 colon 4.86% | KM12 colon 6.51% | MDA-MB-468 breast -4.09%
inactive: BT-549 breast 55.1% | MDA-MB-435 melanoma 48.1%

COc1ccc2[nH]c(O)c(N=NC(=O)Cn3c(-c4ccccc4)nc4cc(C)ccc43)c2c1
active: BT-549 breast -61.7% | HCT-116 colon -72.7%
inactive: T-47D breast 30.3% | MDA-MB-435 melanoma 43.7% | SW-620 colon 47.2% | MCF7 breast 33% | HCC-2998 colon 18.9% | KM12 colon 47.3% | MDA-MB-468 breast 34.4%

C#CCOc1ccc(/C=N/Nc2nc(-c3ccc(Cl)cc3)cs2)cc1OC
inactive: T-47D breast 18.5% | BT-549 breast 36% | MDA-MB-435 melanoma 44.1% | SW-620 colon 82.2% | MCF7 breast 21.8% | HCT-116 colon 48.1% | HCC-2998 colon 90.3% | KM12 colon 61.8% | MDA-MB-468 breast 42.1%

Cc1cccc(NC(=O)[C@]23CCC(C)(C)CC2C2=CCC4[C@@]5(C)C[C@@H](O)[C@H](O)[C@@](C)(CO)C5CC[C@@]4(C)[C@]2(C)CC3)c1 (some centres not stated)
active: BT-549 breast 8.83% | MCF7 breast -6.63% | HCT-116 colon 1.25% | HCC-2998 colon -64% | KM12 colon 3.56% | MDA-MB-468 breast -8.73%
inactive: T-47D breast 13.5% | MDA-MB-435 melanoma 25.5% | SW-620 colon 33.2%

CCCCCCCCc1ccc(C(=O)Nc2ccc(C)cc2C(=O)O)cc1C
inactive: T-47D breast 94.4% | BT-549 breast 101% | MDA-MB-435 melanoma 105% | SW-620 colon 97.2% | MCF7 breast 93.8% | HCT-116 colon 84% | HCC-2998 colon 106% | KM12 colon 79.7% | MDA-MB-468 breast 92.8%

COC(OC)C1=C(C)OC(N)=C(C#N)C12C(=O)Nc1ccccc12 (configuration not stated)
inactive: T-47D breast 100% | BT-549 breast 123% | MDA-MB-435 melanoma 94.8% | SW-620 colon 85.5% | MCF7 breast 60.7% | HCT-116 colon 100% | HCC-2998 colon 106% | KM12 colon 95.3% | MDA-MB-468 breast 85.9%

C#CCOc1ccc(/C=N/Nc2nc(-c3ccc(F)cc3)cs2)cc1OC
inactive: T-47D breast 35.4% | BT-549 breast 24.5% | MDA-MB-435 melanoma 56.2% | SW-620 colon 86.7% | MCF7 breast 35.3% | HCT-116 colon 44.6% | HCC-2998 colon 92.9% | KM12 colon 59.9% | MDA-MB-468 breast 51.3%

CC(=O)Nc1cccc(-c2nc3cc(-c4ccc(O)cc4)ccc3n2C)c1
active: T-47D breast 9.44% | BT-549 breast -8.08% | MCF7 breast 6.65% | MDA-MB-468 breast 7.83%
inactive: MDA-MB-435 melanoma 11.1% | SW-620 colon 79.3% | HCT-116 colon 45.7% | HCC-2998 colon 88.2% | KM12 colon 37.5%

CC(C)CSc1nc(NCCc2c[nH]c3ccccc23)c(C#N)c(-c2ccccc2)n1
inactive: T-47D breast 30.9% | BT-549 breast 92.6% | MDA-MB-435 melanoma 71.7% | SW-620 colon 36.1% | MCF7 breast 20.1% | HCT-116 colon 11.6% | HCC-2998 colon 43.5% | KM12 colon 35.3% | MDA-MB-468 breast 20.8%

COc1ccc(/C=C2\C(=N)N=C(SCc3nc4ccccc4[nH]3)NC2=O)cc1
inactive: T-47D breast 87.9% | BT-549 breast 106% | MDA-MB-435 melanoma 105% | SW-620 colon 98.8% | MCF7 breast 99.1% | HCT-116 colon 105% | HCC-2998 colon 116% | KM12 colon 105% | MDA-MB-468 breast 119%

C=C1CCC2C3(C)COC(c4ccco4)OC3CCC2(C)C1CC(Sc1ccccc1)C1=CCOC1=O (configuration not stated)
active: BT-549 breast 5.74%
inactive: T-47D breast 77.3% | MDA-MB-435 melanoma 54.1% | SW-620 colon 34.8% | MCF7 breast 23.1% | HCT-116 colon 12% | HCC-2998 colon 57% | KM12 colon 71.9% | MDA-MB-468 breast 17%
